# Among all 300,000 compounds or so, about 5,400 (1.8%) were called active. Roughly 28% stayed inconclusive and do not appear here. This is one part of a sample in which actives are shown more often than they occur. Values without a mark were called inactive. The call rests on the fitted dose curve; tested in HEK293 cells.
# Experiment: qHTS for inhibitors of binding or entry into cells for Marburg Virus
# Details: Marburg virus pseudotyped entry inhibition, cell reporter; series mostly up to 37.8 µM; activity change, negative = inhibition: at the top concentration
# On the % scale 0 is the no-effect control and ±100 the full control effect; potency means the concentration at half of the fitted maximal effect.
Structure (SMILES),"activity change, negative = inhibition",Potency
Clc1ccc(Nc2ncnc3c2nnn3Cc2ccccc2)cc1,1.6% [at 46.1 µM],–
O=C(CN(CC1CCCO1)C(=O)CNS(=O)(=O)c1ccc(Cl)cc1)NCc1ccccc1 (configuration not stated),-28.2% [at 46.1 µM],–
COc1cc(CN2CC(C)CC(C)C2)cc([N+](=O)[O-])c1O (configuration not stated),6.01%,–
O=C1OC(Cc2ccccc2)C(c2ccccc2)C1=O (configuration not stated),3.11%,–
Cc1cccc(-n2c(SCC(N)=O)nc3c(c2=O)C2(CCCCC2)Cc2ccccc2-3)c1,–,4.47 µM (active)
O=C1c2ccccc2C(=O)C1C(=O)C1CC1,2.92% [at 46.1 µM],–
O=C(c1ccc(S(=O)(=O)N2CCCC2)cc1)N1CCN(c2ccccc2F)CC1,2.26%,–
O=C(CCC1CCCN(C(=O)c2ccc(F)c(F)c2)C1)N1CCN(c2ccccn2)CC1 (configuration not stated),-24.9%,–
COc1cc(C)ccc1OCC(=O)OCC(=O)c1ccc[nH]1,-7.97%,–
CC(C)Cn1c(=O)c2ccccc2n2c(CCC(=O)NCc3ccccn3)nnc12,22.8% [at 46.1 µM],–
O=C(NC1=CC(=O)c2ccccc2C1=O)c1ccccc1,–,10 µM (active)
CN1CCN(C(=O)C(=O)c2cn(CC(=O)N3CCCC3)c3ccccc23)CC1,-14.1%,–
Cc1ccc(NC(=O)CCN2CCc3ccccc3C2)cc1,-4.11%,–
N#CCCN(C(=O)COC(=O)c1ccc2c(c1)OCCO2)c1ccccc1,-14.4% [at 46.1 µM],–
CCn1c(C(O)c2cc(OC)ccc2OC)nc2ccccc21 (configuration not stated),11.4%,–
CCCn1c(NCc2ccccc2F)nc2ccccc21,8.16% [at 46.1 µM],–
COc1ccc(CCNC(=O)c2ccccc2OCc2ccccc2)cc1,-30%,–
NS(=O)(=O)c1ccc(NC(=O)COC(=O)c2c3c(nc4ccccc24)/C(=C\c2ccc4c(c2)OCO4)CCC3)cc1,–,11.6 µM (active)
Cc1ccc(Br)c(NS(=O)(=O)c2cccc(C(=O)N3CCNC(=O)C3)c2)c1,-6.8%,–
OCC1(CCc2ccccc2)CCN(Cc2ccc3nsnc3c2)CC1,32.1% [at 46.1 µM],–
COc1ccc(C(=O)Nc2ccccc2C(=O)N2CCN(c3ccccc3)CC2)cc1,3.79%,–
Cc1ccc(NC(=S)NCCc2ccc(Cl)cc2)c(C)c1,-20.5%,–
Cc1csc(SCC(=O)Nc2sccc2C#N)n1,–,4.47 µM (active)
COCCNC(=O)COc1ccc(N(C)S(=O)(=O)c2ccc3ccccc3c2)cc1,9.59% [at 46.1 µM],–
Cc1ccc(Nc2ccc(C(N)=O)cc2[N+](=O)[O-])cc1,-11.4%,–
Nc1ncnc2c1cnn2C1CC(O)C(CO)O1 (configuration not stated),18.4%,–

Structure (SMILES),"activity change, negative = inhibition",Potency
O=C(COc1cccnc1[N+](=O)[O-])Nc1ccc(Cl)cc1F,17.4% [at 46.1 µM],–
CCCN(CCc1ccccc1)C1CCc2c(O)cccc2C1 (configuration not stated),–,15.8 µM (active)
COc1ccc(CCNc2nc(C)cc(C)n2)cc1OC,0.762% [at 46.1 µM],–
COc1ccc(C(=O)CSc2nnc(-c3ccco3)o2)cc1,13.7% [at 46.1 µM],–
CC(C)c1ccc(-c2noc(C3CCCN(S(C)(=O)=O)C3)n2)cc1 (configuration not stated),-30.6%,–
Cc1ccccc1N/N=C/c1ccc(N2CCOCC2)cc1,22.1%,–
COc1ccc(OC)c(Cc2cnc3nc(N)nc(N)c3c2C)c1,–,0.112 µM (active)
CCCCNC1(C#N)CCN(Cc2ccccc2)CC1,0.651%,–
COc1ccc(CN2CCN(C(=O)CCC(=O)Nc3nnc(C(C)C)s3)CC2)cc1F,-1.28% [at 46.1 µM],–
Cc1cc(NC(=O)c2cc3ccccc3o2)no1,–,inactive
CC(=O)CSc1nc(CCc2ccccc2)c(C#N)c(=O)[nH]1,2% [at 46.1 µM],–
CC1CCN(C(=O)/C(=C\c2ccccc2)NC(=O)c2ccccc2)CC1,-1.05% [at 46.1 µM],–
COc1ccc(NS(=O)(=O)c2ccc(C)c(C(=O)NCC(c3cccs3)N3CCOCC3)c2)cc1 (configuration not stated),17.2%,–
Cc1nn2c(c1-c1ccccc1)N=C(c1ccco1)CC2c1ccccc1 (configuration not stated),–,0.517 µM (active)
CC(=O)c1ccc(S(=O)(=O)N(C)CCCC(=O)N(C)Cc2ccccc2F)cc1,4.44% [at 46.1 µM],–
CNC(=O)C1CC(=O)N(c2ccc(OCC(=O)Nc3ccccc3C)cc2)C1 (configuration not stated),5.17%,–
CC(=O)Oc1ccccc1[C@@H]1OC(=O)c2ccccc2N1C(C)=O,-23.5%,–
Cc1cc(N2CCN(S(=O)(=O)c3ccc(C)c(C)c3)CC2)c2ccccc2n1,–,16.4 µM (active)
COc1cc(-n2c(=S)[nH]c3ccc(C)cc3c2=O)c(Cl)cc1Cl,–,5.62 µM (active)
Cc1c(NC(=O)CN(C)CC(=O)Nc2ccc(F)c(F)c2F)c(=O)n(-c2ccccc2)n1C,–,inactive
Cc1nn(-c2ccc(F)cc2)c(Cl)c1/C=C(/CCC(=O)O)c1nc2ccccc2s1,13.4%,–
Cc1cccc2[nH]c(CN(C)C(=O)C3CCC(=O)N(CCc4ccccc4)C3)nc12 (configuration not stated),4.9%,–
OC(COc1ccccc1)CN1CCN(c2cccc(Cl)c2)CC1 (configuration not stated),13.8%,–
O=C(NCc1ccc2c(c1)OCO2)c1ccc2c(c1)C(=O)N(CC1CCCO1)C2=O (configuration not stated),10.7%,–
NCCCCCC(=O)N/N=C/c1ccc2nccnc2c1,–,2.82 µM (active)
O=C(Cn1ccc2cc(S(=O)(=O)N3CCCC3)ccc21)NCc1ccccc1,-13.9% [at 46.1 µM],–

# From PubChem BioAssay AID540276 (National Center for Advancing Translational Sciences (NCATS), 2011)
